About 2,600 (0.7%) of roughly 370,000 compounds were called active. This excerpt belongs to a sample that is enriched for actives. Values without a mark were called inactive.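 The calls were made as follows: active = inhibition above a per-plate cutoff, mean inhibition of test wells between control levels plus 3 SD (cut at about 38% in these data); inactive = the rest.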
These compounds were tested against COUP transcription factor 2 (Homo sapiens) (UniProt P24468) (assay: NR2F2 transcriptional activity inhibitors, primary screen, cell-based, luciferase reporter, HEK293T, luminescence (AID 686940;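 also: cells cotransfected with COUP-TFII expression vector driving the NGFI-A reporter; 0% = median of COUP-TF2 test wells and 100% = reporter-only cells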)). Conditions: HEK293T NGFI-A luciferase reporter, at 8.6 µM, stronger effect = higher value.
COUP transcription factor 2 (Homo sapiens), sequence (P24468 whole entry, looked up): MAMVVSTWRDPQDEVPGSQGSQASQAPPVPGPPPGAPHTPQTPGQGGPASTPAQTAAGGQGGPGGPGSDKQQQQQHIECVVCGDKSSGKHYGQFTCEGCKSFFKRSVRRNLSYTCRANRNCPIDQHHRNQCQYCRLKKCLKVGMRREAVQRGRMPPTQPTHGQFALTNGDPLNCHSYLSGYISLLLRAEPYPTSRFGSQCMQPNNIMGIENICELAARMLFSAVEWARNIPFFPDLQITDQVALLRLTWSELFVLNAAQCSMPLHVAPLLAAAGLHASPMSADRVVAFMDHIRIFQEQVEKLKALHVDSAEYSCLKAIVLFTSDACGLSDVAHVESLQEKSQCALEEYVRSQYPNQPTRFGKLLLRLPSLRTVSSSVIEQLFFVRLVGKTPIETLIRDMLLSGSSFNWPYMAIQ

Row | SMILES | inhibition
1 | CC(CCN1CCC(C(O)(c2ccccc2)c2ccccc2)CC1)Oc1ccc(Cl)cc1 (configuration not stated) | 3.23%
2 | C[C@H](C(=O)N(C)c1ccccc1)[C@@H](O)c1ccc(Cl)cc1 | -16.9%
3 | COc1ccnc(C(=O)N2CCC(Oc3cccnc3)CC2)c1 | -26.8%
4 | O=C(Cc1cccs1)Nc1ccc([N+](=O)[O-])cc1 | 1.87%
5 | O=C(NCc1cccs1)C1CCCN(S(=O)(=O)c2ccc([N+](=O)[O-])cc2)C1 (configuration not stated) | -10.3%
6 | COC1=C[C@H](C(=O)NCCNC(C)=O)[C@H](C)[C@@H](c2ccccc2)CC1=O | 12%
7 | Cc1ccc(-n2c(SCC(=O)Nc3ccc(S(=O)(=O)Nc4nccs4)cc3)nnc2-c2ccncc2)cc1 | 3.85%
8 | COc1cc(C(=O)OCCCN2CCOCC2)cc(OC)c1OC | -1.26%
9 | CCOC(=O)C1(Cc2ccccc2)CCN(Cc2cn(C(C)=O)c3ccccc23)CC1 | 19.5%
10 | Cc1ccc(-n2c(SCC(=O)Nc3cccc4ccccc34)nnc2-c2ccco2)cc1 | 6.67%
11 | C[C@@H]1CN([C@@H](C)CO)C(=O)c2cccc(NC(=O)Nc3cccc4ccccc34)c2O[C@H]1CN(C)S(=O)(=O)c1ccccc1F | 11.9%
12 | COC(=O)[C@]12C[C@H](CC(=O)N3CCOCC3)C(=O)N(Cc3ccc(Cl)cc3Cl)C1=C[C@H](C(C)C)O[C@@H]2C1CC1 | 1.35%
13 | COc1cccc(CNc2ncc(-c3ccccc3)n2C)c1 | -0.1%
14 | CCc1ccc(-c2nc(SCC(=O)NC3CCCC3)n[nH]2)cc1 | 53.3% (active)
15 | CCN(CC)S(=O)(=O)c1ccc(N(C)Cc2cccc(OC)c2OC)nc1 | 1.36%
16 | OC[C@@H]1CN(Cc2ccc(-c3ccccc3)cc2)C[C@H](n2cnc3c(NC4CCCC4)ncnc32)O1 | 73.9% (active)
17 | CC(Nc1nc(C(F)(F)F)nc2ccccc12)c1cccs1 (configuration not stated) | -15.1%
18 | COc1ccc2c(c1)CN1CN(CCc3ccccc3)S(=O)(=O)CC21 (configuration not stated) | 16%
19 | CC(=O)N1CCCc2cc(S(=O)(=O)N3CCCC(C(=O)N4CCN(c5cccc(Cl)c5)CC4)C3)ccc21 (configuration not stated) | 76.9% (active)

Row | SMILES | inhibition
20 | O=C(Nc1nc2ccc(Cl)cc2s1)c1cc(-c2ccc(Cl)cc2)nc2ccccc12 | -23.3%
21 | CN(C(=O)c1cccc(NC(=O)Cc2ccc([N+](=O)[O-])cc2)c1)C1CCC1 | 33.2%
22 | Cc1cc(C(=O)COC(=O)CNC(=O)c2ccc(F)cc2)c(C)n1Cc1ccco1 | 22.8%
23 | Cc1csc(NC(=O)CN2CCCCCC2)n1 | 4.1%
24 | CC(C)(C)c1ccc(C(=O)Nc2cc(Cl)c(Br)cc2C(=O)O)cc1 | 7.25%
25 | O=C(NCCc1ccc(F)cc1)c1ccc(S(=O)(=O)N2CCCCC2)cc1 | -1.06%
26 | O=C(Nc1ccccc1C(=O)N1CCOCC1)c1ccc(CSc2ccccc2)cc1 | 6.62%
27 | CC(=O)c1cc(-c2ccc3ccccc3c2)c(=O)n2c1CCC2 | 16.2%
28 | C=CCN1[C@H](CC(C)C)COc2cccc(N3CCCC3)c2S1(=O)=O | 14.6%
29 | CN(C(=O)c1cccc(NC(=O)Cc2cccc([N+](=O)[O-])c2)c1)C1CCCCC1 | 38.2% (active)
30 | COc1ccc(-c2nc3ccc(Br)cn3c2Cc2ccc(C)cc2)cc1OC | -32.3%
31 | O=c1oc2ccccc2cc1-c1cn(-c2ccccc2)c(=S)[nH]1 | 81.6% (active)
32 | C[C@@H]1C[C@@H]2O[C@H]2/C=C\C=C\C(=O)Cc2c(Cl)c(O)cc(O)c2C(=O)O1 | 61.7% (active)
33 | CN(CCc1ccccc1)C(=O)Cn1nc(-c2ccccc2)ccc1=O | 2.95%
34 | CCCOc1ccc(F)cc1-c1cc(C(=O)Nc2ccc(F)cc2)[nH]n1 | -7.05%
35 | c1coc(CNc2ncnc3ccccc23)c1 | 53.6% (active)
36 | Cc1ccc(NC(=O)C(c2ccccc2)N2CCN(C(=O)c3ccco3)CC2)cc1 (configuration not stated) | 3.53%
37 | Cc1nc2ccccc2cc1OCc1ccc(F)cc1 | 41.9% (active)
38 | O=C(CN1CCC(NC(=O)NCc2ccccc2)CC1)Nc1ccc2c(c1)OCCO2 | -8.81%

Row | SMILES | inhibition
39 | C=CCN1C(=O)[C@@H](CC(=O)N2CCN(C(=O)c3ccco3)CC2)[C@]2(C(=O)OC)CCCCC=C12 | -0.82%
40 | COC(=O)CC1CCc2cc(C)cc(C(CC(C)C)NC(=O)[C@H](CC(C)C)NC(=O)OCc3ccccc3)c2O1 (some centres not stated) | 5.51%
41 | O=C(NC(Nc1nc2ccc([N+](=O)[O-])cc2s1)(C(F)(F)F)C(F)(F)F)c1ccccc1 | 74.1% (active)
42 | CCN(C(=O)[C@@H](C1CC1)[C@@H](O)c1ccc2ccccc2c1)c1ccccc1 | 8.36%
43 | O=S1(=O)c2c(NCc3ccco3)cccc2Oc2ccccc2CN1Cc1cn(Cc2cccc(C(F)(F)F)c2)nn1 | -1.36%
44 | CCOC(=O)c1ccc(NC(=O)Cn2cnc3cc(C)c(C)cc32)cc1 | 59.5% (active)
45 | CN(Cc1cccs1)C(=O)CN1C(=O)c2ccccc2S1(=O)=O | -15.9%
46 | O=C(CSc1nnc(-c2cccc(Cl)c2)n1Cc1ccco1)Nc1ccc(OCc2ccccc2)cc1 | -14.7%
47 | O=C(Nc1cc(F)cc(F)c1)OC1CCC12CCC(c1ccccc1)CC2 (configuration not stated) | 19%
48 | C=CCN(C)CC#Cc1ccccc1 | 17.2%
49 | COc1ccccc1CNc1nc(Nc2ccccc2Cl)c2sccc2n1 | 60.3% (active)
50 | CC[C@@H](CCC(=O)N(c1ccccc1)c1ccccc1)C1CC1 | 15.5%
51 | C=CCN1[C@@H](Cc2ccccc2)COc2cccc(N3CCSCC3)c2S1(=O)=O | 5.82%
52 | O=C1NC[C@H](CCCCN2C[C@H](Cc3ccccc3)N(Cc3ccccc3)C(=O)C2=O)N(CCc2ccc(O)cc2)C1=O | -7.95%
53 | O=C1C=C(c2cccc(Cl)c2O)C[C@@H](c2ccc(F)cc2)C1 | 4.63%
54 | CC(=O)OC12CCCN(C1)/C(=C/c1ccncc1)C2 (configuration not stated) | 3.99%
55 | COC(=O)C[C@@H]1CC[C@@H]2[C@@H](COc3ccc(NC(=O)Nc4ccc(F)c(F)c4)cc3C(=O)N2C)O1 | 4.71%
56 | Cc1ccc2nc(-c3ccccc3)c(CC3CCCCC3)n2c1 | -52.4%
57 | O=C(NCCC1=CCCCC1)C1CCN(S(=O)(=O)c2ccc(Cl)s2)CC1 | 8.27%
